Source: PubChem
Only some compounds are listed: those with a hit (about 11% of all), similar ones and a draw of the others.
PNC assembly inh = blocks assembly of the perinucleolar compartment; PC3M PTB-GFP, PNC prevalence imaging, 16 h; active compounds read low; activity change (PNC), negative = inhibition, % at 10 µM; 140,000 compounds, 3.1% hits; AID 2417;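 active = readout at or below -70, meaning at least 70% loss of cells showing the perinucleolar compartment, a nuclear body marking cancer cells; inconclusive = readout between -30 and a set limit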;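 note: plate controls were DMSO wells for no effect and camptothecin positive control wells for full effect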
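Compounds are pinned in duplicate onto adhered PC3M cells stably expressing GFP-tagged PTB and incubated 16 h at 37 C. Cells are then fixed, nuclei stained with Hoechst, and PNC-positive cells counted.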
ALDH1A1 inh = ALDH1A1 (human) enzyme inhibition | P00352 | AID 1030 | 220,000 compounds, 7.3% hits | Purified ALDH1A1, NADH fluorescence, propionaldehyde substrate | Potency, µM (series often up to 75.3 µM), without a hit: top-dose activity, negative = inhibition, hits mostly inhibitors;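 note: potency is the fitted concentration of half-maximal effect; plate controls were no enzyme wells and a reference inhibitor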
HPGD block = inhibitors of human 15-hydroxyprostaglandin dehydrogenase (HPGD). P15428. purified HPGD, NADH fluorescence kinetic, PGE2 substrate. Potency, µM, without a hit: top-dose activity change, negative = inhibition, most hits filed as inhibitors. 150,000 compounds, 4.3% hits; note: potency is the fitted concentration of half-maximal effect
Target sequence (P15428 whole entry, looked up): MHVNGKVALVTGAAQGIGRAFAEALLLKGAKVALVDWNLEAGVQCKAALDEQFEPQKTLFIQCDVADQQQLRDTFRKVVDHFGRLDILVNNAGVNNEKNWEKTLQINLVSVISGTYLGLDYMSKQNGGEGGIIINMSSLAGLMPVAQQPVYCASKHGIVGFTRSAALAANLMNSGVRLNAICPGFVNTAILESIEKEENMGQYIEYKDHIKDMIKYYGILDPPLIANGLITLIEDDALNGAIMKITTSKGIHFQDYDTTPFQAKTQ
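NADH formation kinetics: reaction with 30 uM PGE2 and 1 mM NAD+ (final), 20 nM enzyme, Tris-HCl pH 8 with Tween 20, after 15 min compound preincubation at room temperature. Fluorescence change, last versus first of five reads.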
* marks the source's active call; other numbers are inactive results; ? = inconclusive; . = not tested or not shown; [ ] = remark or other dose. Unless noted, calls come from the whole dose curve; as a rule, active = well fitted inhibition curve with a large enough effect (not every such curve was filed as active); inconclusive = small, poorly fitted or top-dose-only effect, or another doubt; inactive = no such curve, though single readings can be large or run the other way. Unless noted, % is set by controls: 0 for no effect and ±100 for the full control effect.

SMILES | PNC assembly inh | ALDH1A1 inh | HPGD block
Cn1cccc1C(=O)N1CCC2(CC1)CN(c1ccncc1)C2 | . | 2% | -6%
CC(=O)NCCn1c(C)cc2ccccc21 | ? | 3% | -7%
Brc1ccc(OCCCCCN2CCOCC2)cc1 | . | -13% | .
Cc1ccc(CN2CCN(/N=C/c3ccc(C(F)(F)F)cc3)CC2)c(C)c1 | ? | 14% | -1%
CC(=O)N1CCc2cc(NS(=O)(=O)c3cccs3)ccc21 | -21 | -5% | 25µM*
O=C(CCNC(=O)c1ccc([N+](=O)[O-])cc1)N/N=C/c1ccc(F)cc1 | . | 5% | .
COc1cccc(-n2nnc3c(=O)n(CC(=O)N4CCCc5ccccc54)cnc32)c1 | 8 | ? | 22µM*
CC(C)Cn1c(CNC(=O)c2ccccc2)nc2ccccc21 | 4 | 12% | -13%
O=C(CSc1nccc(=O)[nH]1)N1CCCc2ccccc21 | ? | -15% | -10%
Clc1ccc(N2COC3c4cccc5cccc(c45)C32)cc1 (centres undefined) | -100* | -12% | -13%
O=C1CC(N(CCc2ccccc2)C(=S)Nc2ccccc2)C(=O)N1c1ccc(Br)cc1 (centres undefined) | -13 | ? | -16%
O=C(CCCOc1ccc(Cl)cc1Cl)N/N=C/c1ccccc1O | 56 | 2% | -18%
C=CCn1cnc2c(c1=O)c1nc3ccccc3nc1n2/N=C/c1cc(OC)c(OC)c(OC)c1 | 29 | -6% | -15%
Cc1cc(C)n(-c2nc3ccccc3nc2N2CCC(C)CC2)n1 | -24 | ? | -2%
O=C(CSc1nc2cc(Cl)ccc2s1)N1CCCc2ccccc21 | 22 | 8.9µM* | ?
CN1CCNC(=O)C1CC(=O)NCCc1ccccc1F (centres undefined) | . | -1% | .
CC(C(O)C12CC3CC(CC(C3)C1)C2)N1CCCCC1 (centres undefined) | . | -2% | .
CCCN1CNC(=S)N(CC2CCCO2)C1 (centres undefined) | 5 | -1% | -8%
CCOc1ccc(S(=O)(=O)NN)cc1 | -25 | 2µM* | -1%
CCOc1ccc(NC(=S)Nc2ccc(OC(F)(F)F)cc2)cc1 | 38 | -8% | -9%
COc1cc(CC(=O)OCC(=O)Nc2ccc(N3CCOCC3)cc2)cc(OC)c1OC | . | -13% | .
COC(=O)C1=C(C)NC2=C(C(=O)CCC2)C1c1cccs1 (centres undefined) | ? | -8% | -29%
O=C(NCc1cccnc1)c1cccc2c1C(=O)N(C1CCCCC1)C2 | -100* | 0% | -14%
Cc1[nH][nH]c(=O)c1C(c1c(C)[nH][nH]c1=O)c1cn(Cc2ccccc2Cl)c2ccccc12 | 25 | 0.45µM* | -10%
C=CCC1(O)CC(c2ccco2)NC(c2ccco2)C1CCC (centres undefined) | 54 | ? | -5%
SMILES | PNC assembly inh | ALDH1A1 inh | HPGD block
COc1cc(C=O)ccc1OS(=O)(=O)c1ccccc1[N+](=O)[O-] | 22 | 8.9µM* | 18µM*
CN(C)C1C(=O)C(C(N)=O)C(=O)C2(O)C(=O)C3C(=O)c4c(O)ccc(Cl)c4C(O)C3CC12 (centres undefined) | . | -7% | -20%
Cc1ccc(Cn2nnc3c(=O)n(Cc4cccc(C)c4)cnc32)cc1 | ? | 6% | 5µM*
Cc1ccc(-c2nn(CCC#N)cc2C=C(C#N)C#N)cc1 | 20 | 20µM* | -21%
CCn1c2ccccc2c2cc(NC(=O)CNCC3CCCO3)ccc21 (centres undefined) | . | 32µM* | .
Cc1ccc(C(=O)COC(=O)c2cn(-c3ccccc3)nc2-c2ccccc2)cc1[N+](=O)[O-] | ? | -8% | -3%
COc1ccc(Br)cc1/C=N/NC(=O)c1nc(-c2ccccc2)n2c1CCCCC2 | 45 | -3% | -14%
CC(=O)C=NCC(=O)O | . | -4%[13.5 µM] | -4%
Cn1cc(CN2CCC(C(=O)N3CCCCC3)CC2)c(-c2ccccc2F)n1 | . | -3% | .
O=C(c1ccc(F)cc1Cl)N(c1ccccn1)C1CCCCC1 | . | 16% | .
CC(C)c1onc(C(=O)N(C)Cc2ccccc2)c1[N+](=O)[O-] | -1 | 5% | -30%
N#Cc1c(-c2cccc(F)c2)cc(-c2ccccc2)nc1Br | 27 | -3% | 18µM*
Cc1cc(C)c2c(=O)cc(C(F)(F)F)oc2n1 | . | -1% | .
Nn1c(Cc2ccc(Br)cc2)n[nH]c1=S | . | 11µM* | .
O=C(/C=C/c1cccc(F)c1)N1CCN(c2ncccn2)CC1 | . | -40% | .
C=CCOc1c(Cl)cc(CNCCC)cc1Cl | 8 | 3% | -8%
O=C(Nc1ccc(Nc2ccccc2)cc1)c1ccc(Br)o1 | 10 | 5% | 28µM*
Cc1ccsc1CNC(=O)c1c(-c2ccccc2)noc1C | . | -5% | .
COc1ccccc1N1C(=O)CC(Nc2ccc(N3CCOCC3)cc2)C1=O (centres undefined) | -3 | ? | -8%
CN(C)c1ccc(/C=N/NC(=O)c2ccccc2Cl)cc1 | 14 | ? | -6%
CCSc1nnc(NC(=O)[C@@H](NC(=O)c2cccc(C)c2)C(C)C)s1 | 7 | 1% | 0%
Cc1ccc(OCCN2C(=O)S/C(=C\c3ccc(C)o3)C2=O)cc1 | 11 | ? | -10%
CSc1ccc(S(=O)(=O)Nc2ccc3c4c(cccc24)CC3)cc1 | 32 | ? | -13%
CC(C)NC(=S)N=Nc1c(O)[nH]c2ccc([N+](=O)[O-])cc12 | . | 10µM* | .
Cc1nn(-c2nnc(NCc3ccccc3)nn2)c(C)c1Br | ? | 28µM* | 14µM*
SMILES | PNC assembly inh | ALDH1A1 inh | HPGD block
COc1ccccc1N1C(=O)C(Cl)=C(Nc2ccccc2O)C1=O | . | 13µM* | .
O=C(CN1CCN(S(=O)(=O)c2ccc(Br)cc2)CC1)N/N=C/c1cc([N+](=O)[O-])ccc1Cl | 4 | ? | -9%
Cc1ccccc1SCCNC(=O)c1ccccc1Br | . | -6% | .
N#CC(c1ccccn1)(c1ncc(C(F)(F)F)cc1Cl)N1CCOCC1 (centres undefined) | -100* | 8% | -10%
O=[N+]([O-])c1ccc(N2CCN(Cc3ccccc3)CC2)nc1 | . | 20µM* | .
CCN1CCN(C(=O)/C=C/c2ccc(C)o2)CC1 | 0 | -10% | -13%
O=C(NCC1CCCO1)C1CCC(=O)N1Cc1ccc(F)cc1 (centres undefined) | -16 | 5% | -8%
CN1CCN(c2ncc3nc(-c4cn(C)c5ccccc45)c(=O)n(Cc4cccs4)c3n2)CC1 | . | -9% | .
CC1CCc2c(sc(N)c2C(N)=O)C1 (centres undefined) | 8 | 13µM* | ?
O=C(COc1cccc(Br)c1)N/N=C1\CCSC1 | . | 4.5µM* | .
CCCNC(=O)OC[C@@H]1O[C@H](CCO/N=C(\C)CCN2CCCCc3nc(C)c(C)cc32)C=C[C@@H]1Oc1ccc(OC)cc1 | . | -8%[13.5 µM] | .
Cc1noc(C)c1C(=O)N1CCC2(CCCN(C(=O)NC(C)C)C2)CC1 | . | 16% | -8%
